A short description of experiment [1]: Primary qHTS for inhibitors of SARS-S pseudo-typed particle cell entry (AID 1479145). Further: nearly all actives have a fitted effect of over 45% in size. On activity change, negative = inhibition: on the % scale 0 is the no-effect control and ±100 the full control effect. The note with it: outcome: dose series up to 57.1 µM unless noted.
Experiment [2] can be described thus: Primary qHTS for Huh7 cytotoxicity: counterscreen for inhibitors of MERS-S pseudotyped particle cell entry (AID 1479147). On activity change, negative = cytotoxicity: on the % scale 0 is the no-effect control and ±100 the full control effect. The note with it: outcome: dose series up to 57.1 µM unless noted.
Experiment [3] in a line: Primary qHTS for inhibitors of MERS-S pseudo-typed particle cell entry (AID 1479149). Further: nearly all actives have a fitted effect of over 60% in size. The following applies: outcome: dose series up to 57.1 µM unless noted.
Experiment [4] in a line: Primary qHTS for Vero E6 cytotoxicity: counterscreen for inhibitors of SARS-S pseudo-typed particle cell entry (AID 1479150). On activity change, negative = cytotoxicity: on the % scale 0 is the no-effect control and ±100 the full control effect. The following applies: outcome: dose series up to 57.1 µM unless noted.
A short description of experiment [5]: Cytotoxicity counterscreen for inhibitors of SARS-CoV-2 cell entry (AID 1645845). Further: nearly all actives have a fitted effect of over 50% in size. The note with it: outcome: dose series up to 57.1 µM unless noted. Summed up: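 After a 15 min room-temperature ATPLite 1step step, luminescence reflected ATP remaining in HEK293-ACE2 cells exposed to compound for 1 h plus 48 h at 37 C, with percent activity set by cell and no-cell controls.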

Experiment [6] can be described thus: Primary qHTS to identify inhibitors of SARS-CoV-2 cell entry (AID 1645846). Further: nearly all actives have a fitted effect of over 45% in size. The following applies: SARS-CoV-2 pseudovirus cell entry assay, luminescence; activity change, negative = inhibition: at 57.1 µM (top of the series) unless noted. Summed up:
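Inhibition of spike-mediated entry was scored in human ACE2-transfected Expi293F cells. Particles were MLV-pseudotyped with Wuhan-Hu-1 S carrying a 19-aa C-terminal deletion; signal was luciferase after two days, scaled between spike PP and fusion-protein-free PP.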
Background: In qHTS, concentration-response curves come from the screen itself.

The target of experiment [7] is Nuclear receptor subfamily 1 group I member 3 (Homo sapiens) (UniProt Q14994). The experiment is described as follows: Primary qHTS for antagonist of constitutive androstane receptor (CAR) against the NCATS DSHEA and TCM libraries (AID 1794836; active means well fitted curve in the direction sought with a large enough effect; an effect the other way counts as inactive or inconclusive). The essentials:
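HepG2 cells stably carrying hCAR and a CYP2B6 luciferase reporter (2,500 cells/well) attached for 5 h, then received compounds with 48 uM CITCO for 24 h at 37C. ONE-Glo luminescence read antagonism; CellTiter-Fluor (405/540 nm) gave viability.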

Experiment [8] can be described thus: KB-8-5-11 P-gp reporter qHTS against the NCATS DSHEA and TCM libraries (AID 1919977; active means well fitted curve in the direction sought with a large enough effect; an effect the other way counts as inactive or inconclusive; further: 0% is about no effect). The essentials: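 KB-8-5-11, 500 cells/well, DMEM/10% FBS without colchicine; 4 h attach; cpd titrations, 72 h, 37C/5% CO2; CellTiter-Glo, 30 min RT, luminescence.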
Experiment [9] addresses Glutathione peroxidase 1 (Homo sapiens) (UniProt P07203). The experiment is described as follows: Primary qHTS Assay for Inhibitors of Recombinant Selenoprotein Glutathione Peroxidase 1 (GPX1) (AID 1845191; active means well fitted curve in the direction sought with a large enough effect; an effect the other way counts as inactive or inconclusive; further: nearly all actives have a fitted effect of over 65% in size; further: potency means the concentration at half of the fitted maximal effect; on activity, negative = inhibition: on the % scale 0 is the no-effect control and ±100 the full control effect). The essentials:
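GPX1 10 nM, GR 100 nM, GSH 1 mM, NADPH 0.5 mM, CHP 0.5 mM (final). 30-min cpd preincubation, RT. Ex340/Em450 read t=0, t=15 min.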

Experiment [10] addresses Phospholipid hydroperoxide glutathione peroxidase GPX4 (Homo sapiens) (UniProt P36969). Description: Primary qHTS Assay for Inhibitors of Recombinant Selenoprotein Glutathione Peroxidase 4 (GPX4) (AID 1845192; active means well fitted curve in the direction sought with a large enough effect; an effect the other way counts as inactive or inconclusive; further: nearly all actives have a fitted effect of over 65% in size; further: potency means the concentration at half of the fitted maximal effect). The essentials:
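qHTS, GR-coupled: GPX4 200 nM + cpd 30 min RT → GSH 1 mM, NADPH 0.5 mM, GR 100 nM → CHP 0.5 mM start; fluor 340/450 at t0 and t15 min; no-enzyme wells as control.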

Molecules are shown by their SMILES. Records with an inconclusive call do not appear. Activity calls are given as the source filed them. Unless noted, the call rests on the fitted dose curve.

Glutathione peroxidase 1 (Homo sapiens), sequence (P07203 whole entry, looked up): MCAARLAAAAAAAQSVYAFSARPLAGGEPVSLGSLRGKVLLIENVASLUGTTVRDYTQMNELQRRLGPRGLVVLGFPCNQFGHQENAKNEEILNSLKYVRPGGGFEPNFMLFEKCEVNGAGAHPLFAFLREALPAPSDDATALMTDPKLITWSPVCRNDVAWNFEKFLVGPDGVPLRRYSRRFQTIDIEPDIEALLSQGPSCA
Phospholipid hydroperoxide glutathione peroxidase GPX4 (Homo sapiens), sequence (P36969 whole entry, looked up): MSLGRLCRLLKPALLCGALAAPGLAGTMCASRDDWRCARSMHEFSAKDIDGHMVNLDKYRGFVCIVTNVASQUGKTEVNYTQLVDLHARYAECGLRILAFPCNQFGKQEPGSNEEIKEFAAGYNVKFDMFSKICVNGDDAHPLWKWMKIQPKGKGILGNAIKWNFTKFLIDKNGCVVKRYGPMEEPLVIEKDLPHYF
Nuclear receptor subfamily 1 group I member 3 (Homo sapiens), sequence (Q14994 whole entry, looked up): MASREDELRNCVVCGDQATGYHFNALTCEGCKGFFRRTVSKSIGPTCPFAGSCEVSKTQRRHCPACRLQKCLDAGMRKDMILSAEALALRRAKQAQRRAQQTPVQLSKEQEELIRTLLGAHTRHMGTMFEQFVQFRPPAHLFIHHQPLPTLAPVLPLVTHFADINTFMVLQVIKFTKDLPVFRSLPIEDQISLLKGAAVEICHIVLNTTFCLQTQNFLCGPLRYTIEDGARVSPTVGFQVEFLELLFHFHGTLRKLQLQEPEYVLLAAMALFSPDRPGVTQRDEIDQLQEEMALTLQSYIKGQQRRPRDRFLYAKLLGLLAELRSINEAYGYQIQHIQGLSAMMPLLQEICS

With `CS(=O)(=O)n1cc2c(n1)CN([C@H]1CO[C@H](c3cc(F)ccc3F)[C@@H](N)C1)C2`, the Potency result in experiment [1], in [2], in experiment [3], in experiment [4] and in [5] was “inactive” in each case. In addition, in [6], the activity change, negative = inhibition is -25.8%.

`C#C[C@]1(O)CCC2C3CCC4=C(CCC(=O)C4)C3CC[C@@]21C` (stereo partly drawn): the Potency entry in experiment [1], in [2], in experiment [3], in experiment [4] and in [5] was “inactive” throughout. Besides, the activity change, negative = inhibition in experiment [6] is -12.9%.

As to `CCCCCCCCCCCCCCCC(=O)OCC=C(C)C=CC=C(C)C=CC1=C(C)CCCC1(C)C`, the Potency result in experiment [1], in [2], in [3], in [4] and in experiment [5] was “inactive” throughout. Moreover, the activity change, negative = inhibition in experiment [6] is -0.93%.

As to `CC(=O)OC1CC2CCC1(C)C2(C)C` (stereo not drawn), the Potency result in experiment [1], in experiment [2], in experiment [3], in experiment [4], in experiment [5] and in experiment [7] was “inactive” throughout. Besides, the Potency result in [8] was “inactive”. Moreover, in experiment [6], the activity change, negative = inhibition was -37.9%.

Consider `C[C@@H]1C[C@H]2[C@@H]3C[C@H](F)C4=CC(=O)C=C[C@]4(C)[C@@]3(F)[C@@H](O)C[C@]2(C)[C@@]1(O)C(=O)COC(=O)C(C)(C)C`, for which the Potency entry in experiment [1], in experiment [2], in experiment [3], in experiment [4], in [5] and in experiment [6] was “inactive” each time.

As for `COC1(O[C@H]2CC[C@H]3[C@@H]4CC[C@H]5C[C@@H]6S[C@@H]6C[C@]5(C)[C@H]4CC[C@]23C)CCCC1`, the Potency entry in experiment [1], in experiment [2], in experiment [3], in [4], in experiment [5] and in [6] was “inactive” in each case. Further, the Potency entry in experiment [9] and in experiment [10] was “inactive” each time.

Consider `CC(=O)CCC1C(=O)N(c2ccccc2)N(c2ccccc2)C1=O`, for which the Potency result in experiment [1], in [2], in [3], in experiment [4] and in experiment [5] was “inactive” throughout. Moreover, the activity change, negative = inhibition in [6] was -21%.

As to `C1CNCCN1`, the Potency result in experiment [1], in [2], in [3], in experiment [4] and in experiment [5] was “inactive” throughout. Further, the activity change, negative = inhibition in experiment [6] was 2.96% [at 114 µM].

For `CC(=O)OCC(=O)[C@@]1(O)[C@H](C)C[C@H]2[C@@H]3C[C@H](F)C4=CC(=O)C=C[C@]4(C)[C@H]3[C@@H](O)C[C@@]21C`, the Potency result in experiment [1], in experiment [2], in experiment [3], in [4] and in experiment [5] was “inactive” in each case. In experiment [6], the activity change, negative = inhibition was -11.4%.

In the case of `O=c1ccc2cc(O[C@@H]3O[C@H](CO)[C@H](O)[C@H](O)[C@H]3O)c(O)cc2o1`, the Potency result in experiment [1], in experiment [2], in experiment [3], in experiment [4], in experiment [5] and in experiment [6] was “inactive” throughout. In addition, the Potency in [9] was 16.1 µM (active); in experiment [10], 25.5 µM (active).

For the compound `CC1(C)S[C@@H]2[C@H](N)C(=O)N2[C@@H]1C(=O)O`, the outcome in [1] was “inactive [at 5.34 µM]”; in [2], “inactive [at 5.34 µM]”; in [3] it was “inactive [at 5.34 µM]”; in experiment [4], “inactive [at 5.34 µM]”; in [5] it was “inactive [at 5.25 µM]”; in experiment [6], “inactive [at 5.25 µM]”. Further, the outcome in experiment [10] was “inactive [at 4.52 µM]”. Moreover, the activity, negative = inhibition in experiment [9] was 1.27% [at 4.49 µM] (inactive).

As for `CN(Cc1ccccc1)C(=O)[C@H](NC(=O)c1cc2cc(NC(=O)c3ccccc3-c3ccc(C(F)(F)F)cc3)ccc2n1C)c1ccccc1`, the Potency entry in [1], in [2], in [3], in [4] and in experiment [5] was “inactive” in each case. Further, the activity change, negative = inhibition in experiment [6] was -7.12%.

For the compound `Cc1oc(=O)oc1COC(=O)N1CC[C@@H](N2CC/C(=C\C3=C(C(=O)O)N4C(=O)[C@@H](NC(=O)/C(=N/O)c5nsc(N)n5)[C@H]4SC3)C2=O)C1`, the Potency entry in experiment [1], in experiment [2], in experiment [3], in [4] and in [5] was “inactive” each time. Besides, the activity change, negative = inhibition in experiment [6] was -27.9%.

Take `CC(C)C[C@H](NC(=O)[C@@H](COC(C)(C)C)NC(=O)[C@H](Cc1ccc(O)cc1)NC(=O)[C@H](CO)NC(=O)[C@H](Cc1c[nH]c2ccccc12)NC(=O)[C@H](Cc1cnc[nH]1)NC(=O)[C@@H]1CCC(=O)N1)C(=O)N[C@@H](CCCN=C(N)N)C(=O)N1CCC[C@H]1C(=O)NNC(N)=O`: the Potency result in experiment [1], in [2], in experiment [3], in [4] and in experiment [5] was “inactive” throughout. In [6], the activity change, negative = inhibition was -11.8% [at 27.1 µM].

Regarding `CCOC(=O)[C@H](CS)NCCN[C@@H](CS)C(=O)OCC`, the Potency result in [1], in experiment [2], in [3], in experiment [4], in experiment [5] and in experiment [6] was “inactive” each time.

As to `NCc1ccccc1CC(=O)N[C@@H]1C(=O)N2C(C(=O)O)=C(CSc3nnnn3CC(=O)O)CS[C@H]12`, the Potency entry in experiment [1], in experiment [2], in [3], in [4] and in experiment [5] was “inactive” throughout. In experiment [6], the activity change, negative = inhibition is -25.4%.

As for `CN(C)C=Nc1c(I)cc(I)c(CCC(=O)O)c1I`, the Potency result in experiment [1], in experiment [2], in [3], in experiment [4] and in experiment [5] was “inactive” in each case. In [6], the activity change, negative = inhibition was -33.1%.

For `CC[N+]1(C)C2CC(OC(=O)[C@H](CO)c3ccccc3)CC1[C@@H]1O[C@H]21` (stereo partly drawn), the Potency entry in [1], in [2], in experiment [3], in [4], in experiment [5] and in experiment [9] was “inactive” each time. In addition, the Potency result in [10] is “inactive”. For the same compound, the activity change, negative = inhibition in experiment [6] is -33.5%.

Regarding `CCC=CCC=CCC=CCCCCCCCC(=O)O`, the Potency entry in [1], in [2], in experiment [3], in experiment [4], in experiment [5] and in experiment [6] was “inactive” in each case.

Consider `C[C@]12C=CC(=O)C=C1CCC1C2[C@@H](O)C[C@@]2(C)C1CC[C@]2(O)C(=O)COC(=O)CCC(=O)O` (stereo partly drawn), for which the Potency result in experiment [1], in experiment [2], in experiment [3], in experiment [4] and in experiment [5] was “inactive” throughout. In experiment [6], the activity change, negative = inhibition was -21.3%.

As for `CN(CC(=O)N1CCOCC1)Cc1c(Cl)cccc1NC(=O)c1ccccc1`, the Potency entry in experiment [1], in [2], in [3], in experiment [4] and in [5] was “inactive” in each case. In addition, the activity change, negative = inhibition in experiment [6] was -38.4%.

Take `O=C(Cc1cccs1)NC1C(=O)N2C(C(=O)[O-])=C(C[n+]3ccccc3)CSC12` (stereo not drawn): the Potency result in [1], in [2], in experiment [3], in [4] and in experiment [5] was “inactive” each time. Besides, in experiment [6], the activity change, negative = inhibition was -15.7%.

As to `CCC(=C(CC)c1ccc(OP(=O)(O)O)cc1)c1ccc(OP(=O)(O)O)cc1`, the activity change, negative = inhibition in [1] is -9.86% [at 0.573 µM] (inactive); in [6], -22.1% [at 0.702 µM]. Besides, the outcome in experiment [2] and in [3] was “inactive [at 0.573 µM]” in each case. Also, the activity change, negative = cytotoxicity in experiment [4] was -3.89% [at 0.573 µM] (inactive); in experiment [5], 1.12% [at 0.702 µM] (inactive).

The values above are taken from PubChem BioAssay (NCATS).
